Holding throughout (assay): PBM; 200 nM protein, PBS
Details in all cases: dsDNA, one strand shown

One assay has as its target T1, SIX6 (Homo sapiens, UniProt O95475 114-200, L143M).
T1 sequence: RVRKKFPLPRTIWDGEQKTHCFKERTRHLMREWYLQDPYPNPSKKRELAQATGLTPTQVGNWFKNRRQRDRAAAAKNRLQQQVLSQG

In assay [1] the target is HOXB6 (Homo sapiens, UniProt P17509 132-218, K202E).
Assay [2] concerns the target HOXB6 (Homo sapiens, UniProt P17509 132-218).
In assay [3] the target is ALX3 (Homo sapiens, UniProt O95076 139-225, N203Q).
The target in assay [4] is ALX3 (Homo sapiens, UniProt O95076 139-225).
Assay [5] concerns the target ALX3 (Homo sapiens, UniProt O95076 139-225, L168Q).
Assay [6] concerns the target ALX3 (Homo sapiens, UniProt O95076 139-225, L168V).
The target of assay [7] is ALX3 (Homo sapiens, UniProt O95076 139-225, N203S).
Chain of ALX3 (Homo sapiens, UniProt O95076 139-225, N203S) (O95076 139-225 N203S): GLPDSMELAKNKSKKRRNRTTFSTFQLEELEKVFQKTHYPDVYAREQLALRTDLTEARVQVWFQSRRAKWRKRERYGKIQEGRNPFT

Chain of HOXB6 (Homo sapiens, UniProt P17509 132-218, K202E) (P17509 132-218 K202E): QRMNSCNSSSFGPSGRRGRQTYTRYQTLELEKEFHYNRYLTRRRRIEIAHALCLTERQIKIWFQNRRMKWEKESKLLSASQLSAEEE
Chain of HOXB6 (Homo sapiens, UniProt P17509 132-218) (P17509 132-218): as the sequence (P17509 132-218 K202E) above, with E71K counted along it
Chain of ALX3 (Homo sapiens, UniProt O95076 139-225, N203Q) (O95076 139-225 N203Q): as the sequence (O95076 139-225 N203S) above, with S65Q counted along it
Chain of ALX3 (Homo sapiens, UniProt O95076 139-225, L168Q) (O95076 139-225 L168Q): as the sequence (O95076 139-225 N203S) above, with L30Q, S65N counted along it
Chain of ALX3 (Homo sapiens, UniProt O95076 139-225) (O95076 139-225): as the sequence (O95076 139-225 N203S) above, with S65N counted along it
Chain of ALX3 (Homo sapiens, UniProt O95076 139-225, L168V) (O95076 139-225 L168V): as the sequence (O95076 139-225 N203S) above, with L30V, S65N counted along it

As to ATAGTATC, the binding signal with SIX6 was 11 upbm affinity estimate (log intensity, higher = more binding, comparable within an allelic series).

As for AGTCGCCC, the binding signal with HOXB6 [1] was 8.98 upbm affinity estimate (log intensity, higher = more binding, comparable within an allelic series); with HOXB6 [2], 9.09 upbm affinity estimate (log intensity, higher = more binding, comparable within an allelic series).

In the case of TACATTAA, the binding signal in the assay with HOXB6 [1] was 10 upbm affinity estimate (log intensity, higher = more binding, comparable within an allelic series); with ALX3 [3] it was 8.45 upbm affinity estimate (log intensity, higher = more binding, comparable within an allelic series); with ALX3 [4] it was 11 upbm affinity estimate (log intensity, higher = more binding, comparable within an allelic series); in the assay with ALX3 [5], 9.29 upbm affinity estimate (log intensity, higher = more binding, comparable within an allelic series); with ALX3 [6] it was 9.07 upbm affinity estimate (log intensity, higher = more binding, comparable within an allelic series); with ALX3 [7], 8.57 upbm affinity estimate (log intensity, higher = more binding, comparable within an allelic series).

GGTTTTTA: the binding signal is 9.65 upbm affinity estimate (log intensity, higher = more binding, comparable within an allelic series) with HOXB6 [1] and 10.3 upbm affinity estimate (log intensity, higher = more binding, comparable within an allelic series) in the assay with HOXB6 [2].

With CTCCTCGC, the binding signal with HOXB6 [1] was 9.02 upbm affinity estimate (log intensity, higher = more binding, comparable within an allelic series); with HOXB6 [2], 9.05 upbm affinity estimate (log intensity, higher = more binding, comparable within an allelic series).

For CTGGTCCC, the binding signal was 9.06 upbm affinity estimate (log intensity, higher = more binding, comparable within an allelic series) in the assay with HOXB6 [1] and 9.01 upbm affinity estimate (log intensity, higher = more binding, comparable within an allelic series) in the assay with HOXB6 [2].

As to GGCAGCAC, the binding signal with HOXB6 [1] is 9.12 upbm affinity estimate (log intensity, higher = more binding, comparable within an allelic series); in the assay with HOXB6 [2], 9.12 upbm affinity estimate (log intensity, higher = more binding, comparable within an allelic series).

Take AAGCAGGC: the binding signal in the assay with HOXB6 [1] was 9.08 upbm affinity estimate (log intensity, higher = more binding, comparable within an allelic series); in the assay with HOXB6 [2], 9.05 upbm affinity estimate (log intensity, higher = more binding, comparable within an allelic series).

Turning to CCGGAGCG, the binding signal with HOXB6 [1] is 9.07 upbm affinity estimate (log intensity, higher = more binding, comparable within an allelic series); with HOXB6 [2], 9.17 upbm affinity estimate (log intensity, higher = more binding, comparable within an allelic series).

As to GGCGGCAC, the binding signal in the assay with HOXB6 [1] was 9.08 upbm affinity estimate (log intensity, higher = more binding, comparable within an allelic series); in the assay with HOXB6 [2], 9.21 upbm affinity estimate (log intensity, higher = more binding, comparable within an allelic series).

For the sequence CCACGGAC, the binding signal with HOXB6 [1] was 9.01 upbm affinity estimate (log intensity, higher = more binding, comparable within an allelic series); in the assay with HOXB6 [2], 9.02 upbm affinity estimate (log intensity, higher = more binding, comparable within an allelic series).

As to ATTTCATA, the binding signal with HOXB6 [1] is 9.65 upbm affinity estimate (log intensity, higher = more binding, comparable within an allelic series); with HOXB6 [2], 10.2 upbm affinity estimate (log intensity, higher = more binding, comparable within an allelic series).

With CATTAGGC, the binding signal in the assay with HOXB6 [1] is 9.37 upbm affinity estimate (log intensity, higher = more binding, comparable within an allelic series); in the assay with HOXB6 [2], 10.4 upbm affinity estimate (log intensity, higher = more binding, comparable within an allelic series).

For AGGCGGAC, the binding signal with HOXB6 [1] was 9.08 upbm affinity estimate (log intensity, higher = more binding, comparable within an allelic series); in the assay with HOXB6 [2], 9.04 upbm affinity estimate (log intensity, higher = more binding, comparable within an allelic series).

As to AGTCCTCC, the binding signal in the assay with HOXB6 [1] was 9.17 upbm affinity estimate (log intensity, higher = more binding, comparable within an allelic series); in the assay with HOXB6 [2] it was 9.06 upbm affinity estimate (log intensity, higher = more binding, comparable within an allelic series).

As for CCAGCGGA, the binding signal with HOXB6 [1] is 9.05 upbm affinity estimate (log intensity, higher = more binding, comparable within an allelic series); with HOXB6 [2], 8.93 upbm affinity estimate (log intensity, higher = more binding, comparable within an allelic series).

For the sequence AAGGGAGC, the binding signal in the assay with HOXB6 [1] is 9.01 upbm affinity estimate (log intensity, higher = more binding, comparable within an allelic series); with HOXB6 [2] it was 8.99 upbm affinity estimate (log intensity, higher = more binding, comparable within an allelic series).

On to CGTTGCCC, for which the binding signal was 9.13 upbm affinity estimate (log intensity, higher = more binding, comparable within an allelic series) in the assay with HOXB6 [1] and 9.12 upbm affinity estimate (log intensity, higher = more binding, comparable within an allelic series) in the assay with HOXB6 [2].

For CCGGCGCA, the binding signal was 9.01 upbm affinity estimate (log intensity, higher = more binding, comparable within an allelic series) with HOXB6 [1] and 9.07 upbm affinity estimate (log intensity, higher = more binding, comparable within an allelic series) with HOXB6 [2].

For CCCTGGGA, the binding signal with HOXB6 [1] was 8.98 upbm affinity estimate (log intensity, higher = more binding, comparable within an allelic series); with HOXB6 [2] it was 8.98 upbm affinity estimate (log intensity, higher = more binding, comparable within an allelic series).

In the case of GGCGTGGA, the binding signal was 9.09 upbm affinity estimate (log intensity, higher = more binding, comparable within an allelic series) with HOXB6 [1] and 9.03 upbm affinity estimate (log intensity, higher = more binding, comparable within an allelic series) in the assay with HOXB6 [2].

With CCAGTCCC, the binding signal with HOXB6 [1] is 9.1 upbm affinity estimate (log intensity, higher = more binding, comparable within an allelic series); with HOXB6 [2] it was 8.95 upbm affinity estimate (log intensity, higher = more binding, comparable within an allelic series).

As to GAGAGGGC, the binding signal is 8.82 upbm affinity estimate (log intensity, higher = more binding, comparable within an allelic series) in the assay with HOXB6 [1] and 8.79 upbm affinity estimate (log intensity, higher = more binding, comparable within an allelic series) with HOXB6 [2].

As for CGGTAGGC, the binding signal was 9.06 upbm affinity estimate (log intensity, higher = more binding, comparable within an allelic series) with HOXB6 [1] and 8.98 upbm affinity estimate (log intensity, higher = more binding, comparable within an allelic series) in the assay with HOXB6 [2].

In the case of CAACATAA, the binding signal with HOXB6 [1] was 9.7 upbm affinity estimate (log intensity, higher = more binding, comparable within an allelic series); in the assay with HOXB6 [2], 10.4 upbm affinity estimate (log intensity, higher = more binding, comparable within an allelic series).

For the sequence CGGTGTGC, the binding signal with HOXB6 [1] is 9.02 upbm affinity estimate (log intensity, higher = more binding, comparable within an allelic series); in the assay with HOXB6 [2] it was 8.92 upbm affinity estimate (log intensity, higher = more binding, comparable within an allelic series).

Consider CAAAATGG, for which the binding signal in the assay with HOXB6 [1] was 9.63 upbm affinity estimate (log intensity, higher = more binding, comparable within an allelic series); in the assay with HOXB6 [2] it was 10.4 upbm affinity estimate (log intensity, higher = more binding, comparable within an allelic series).

For GATGCCCC, the binding signal in the assay with HOXB6 [1] was 9.11 upbm affinity estimate (log intensity, higher = more binding, comparable within an allelic series); with HOXB6 [2] it was 8.96 upbm affinity estimate (log intensity, higher = more binding, comparable within an allelic series).

As for GAGGGGCA, the binding signal is 9.15 upbm affinity estimate (log intensity, higher = more binding, comparable within an allelic series) in the assay with HOXB6 [1] and 9.24 upbm affinity estimate (log intensity, higher = more binding, comparable within an allelic series) in the assay with HOXB6 [2].

As for CGCACACC, the binding signal with HOXB6 [1] was 9.16 upbm affinity estimate (log intensity, higher = more binding, comparable within an allelic series); with HOXB6 [2], 9.11 upbm affinity estimate (log intensity, higher = more binding, comparable within an allelic series).

Take AAATGGTC: the binding signal with HOXB6 [1] was 9.65 upbm affinity estimate (log intensity, higher = more binding, comparable within an allelic series); with HOXB6 [2], 10.6 upbm affinity estimate (log intensity, higher = more binding, comparable within an allelic series).

On to CGGCGCGC, for which the binding signal with HOXB6 [1] is 9.13 upbm affinity estimate (log intensity, higher = more binding, comparable within an allelic series); with HOXB6 [2], 9.19 upbm affinity estimate (log intensity, higher = more binding, comparable within an allelic series).

On to TCCTAGGA, for which the binding signal was 9.13 upbm affinity estimate (log intensity, higher = more binding, comparable within an allelic series) with HOXB6 [1] and 9.16 upbm affinity estimate (log intensity, higher = more binding, comparable within an allelic series) in the assay with HOXB6 [2].

For GGGCCCCA, the binding signal was 8.9 upbm affinity estimate (log intensity, higher = more binding, comparable within an allelic series) in the assay with HOXB6 [1] and 8.9 upbm affinity estimate (log intensity, higher = more binding, comparable within an allelic series) with HOXB6 [2].

For the sequence CCGACTCC, the binding signal with HOXB6 [1] was 9.11 upbm affinity estimate (log intensity, higher = more binding, comparable within an allelic series); with HOXB6 [2] it was 9.01 upbm affinity estimate (log intensity, higher = more binding, comparable within an allelic series).

On to GCACGTGC, for which the binding signal in the assay with HOXB6 [1] is 9.35 upbm affinity estimate (log intensity, higher = more binding, comparable within an allelic series); with HOXB6 [2], 9.36 upbm affinity estimate (log intensity, higher = more binding, comparable within an allelic series).
